# APOBEC3A inh: blocks human APOBEC3A ssDNA deamination | recombinant A3A, FAM/TAMRA ssDNA deamination fluorescence | AID 493011 | inhibition, % at 20 µM | P31941 | hit rate 0.41% among 330,000;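 active = at least 40% inhibition at 20 µM here, with at most 30% in a related deaminase screen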
# Target sequence (P31941 whole entry, looked up): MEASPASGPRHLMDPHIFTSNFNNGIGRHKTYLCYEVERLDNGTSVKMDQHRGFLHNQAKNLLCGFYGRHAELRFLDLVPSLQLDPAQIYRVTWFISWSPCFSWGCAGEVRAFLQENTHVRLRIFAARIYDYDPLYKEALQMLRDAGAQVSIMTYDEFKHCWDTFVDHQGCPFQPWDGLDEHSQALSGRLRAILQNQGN
# H9c2 TAG inh: triacylglycerol accumulation inhibition; H9c2 cells, Nile Red lipid (TAG) fluorescence; cells loaded with 200 µM oleic acid; inhibition, % at 12.5 µM; hit rate 0.66% among 230,000;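 active = pattern-corrected inhibition of lipid staining of at least 50% with the nuclear-stain viability signal not falling by more than 50%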
# APOBEC3G inh: inhibitors of human APOBEC3G DNA deaminase; Q9HC16; recombinant A3G, ssDNA deamination FAM/TAMRA fluorescence; inhibition, % at 20 µM; hit rate 0.28% among 330,000; AID 493012;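 active = inhibition of at least 40% at 20 µM, with no more than 30% in the related APOBEC3A deaminase screen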
# Target sequence (Q9HC16 whole entry, looked up): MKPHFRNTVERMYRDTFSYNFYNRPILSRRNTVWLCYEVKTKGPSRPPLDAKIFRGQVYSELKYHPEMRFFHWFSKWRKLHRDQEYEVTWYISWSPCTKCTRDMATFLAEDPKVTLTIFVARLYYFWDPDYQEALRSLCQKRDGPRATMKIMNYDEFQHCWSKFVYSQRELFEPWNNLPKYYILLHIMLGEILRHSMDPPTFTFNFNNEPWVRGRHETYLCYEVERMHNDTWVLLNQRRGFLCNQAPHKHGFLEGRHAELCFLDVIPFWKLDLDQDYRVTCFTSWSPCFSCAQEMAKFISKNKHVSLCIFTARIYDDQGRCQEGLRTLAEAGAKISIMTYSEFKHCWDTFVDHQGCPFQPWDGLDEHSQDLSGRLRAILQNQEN
# NadD inh: inhibitors of Staphylococcus aureus NadD | hit rate 0.78% among 360,000 | inhibition, % at 20 µM | purified NadD enzyme, colorimetric absorbance read-out; in the data active = inhibition above about 26%
# Cardio protect: myocardial damage modulation in H9c2 cells | H9c2 cardiomyocytes, H2O2 injury protection, ATPLite, 2 h | protection from H2O2 cell death, % at 20 µM | hit rate 0.63% among 360,000;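 active = compounds giving at least 50% protection of heart cells from peroxide-induced death in the single-dose screen, raw or plate-pattern-corrected value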
# PfGluPho inh: PfG6PD (Plasmodium falciparum) enzyme inhibition. PfGluPho enzyme, NADPH resazurin-diaphorase fluorescence. inhibition, % at 20 µM. hit rate 0.78% among 350,000. AID 504690;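 active = inhibition reaching at least a set limit at 20 µM in the primary screen, cut at about 59% in these data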
# APOBEC3A confirm: APOBEC3A (human) deaminase inhibition, confirmed. hit rate 63% among 1,400. shares compounds with APOBEC3A inh. recombinant A3A, ssDNA deaminase UDG fluorescence assay. inhibition, % at 20 µM;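 active = inhibition reaching a set limit, 80% of the first screen's cutoff, at 20 µM in any replicate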
# UDG A3A counter: UDG inhibition in APOBEC3A counter-screen | UDG counterscreen, FAM/TAMRA uracil oligo fluorescence | 1,000 tested, under 10 active | AID 504714 | inhibition, % at 20 µM | shares compounds with APOBEC3A inh; call rule not given here
# A number is an active result; 0 = inactive; - = no result given. This is a sample that favours compounds with a hit; in the whole collection about 2.9% have one here.
SMILES,APOBEC3A inh,H9c2 TAG inh,APOBEC3G inh,NadD inh,Cardio protect,PfGluPho inh,APOBEC3A confirm,UDG A3A counter
CCN(CC)c1cc(C)c2ccccc2n1,57,0,0,0,0,0,0,-
COc1ccc(Oc2ccc(/C=C/C(=O)c3cccc(OC)c3)cc2[N+](=O)[O-])cc1,0,-,0,0,0,0,-,-
O=C1CCCCN1CCCC(=O)N1CCCC(Nc2ccccc2)C1 (stereo not drawn),0,0,0,0,0,0,-,-
CC1(C)CC(N2CCCC2)=CC(=[N+]2CCCCCC2)C1,62.4,0,0,0,0,0,68.2,0
COc1ccc(-c2[nH]ncc2CN2CCN(c3ccccn3)CC2)c(OC)c1,0,0,0,0,0,0,-,-
O=C1CCc2cc(S(=O)(=O)Nc3ccccc3F)ccc2N1,98.8,0,0,0,0,0,0,-
Cc1ccccc1NC(=O)C1c2cccc[n+]2CC(=O)N1c1c(C)cccc1C (stereo not drawn),40.4,0,0,0,0,0,0,-
N#CC1(NC(=O)COc2ccc(S(=O)(=O)N3CCCC3)cc2[N+](=O)[O-])CCCCC1,51.2,0,0,0,0,0,0,-
CCCCn1c(N)c(NCCC(C)C)c(=O)[nH]c1=O,-,-,-,0,0,0,-,-
CCN(CC(=O)Nc1ccc2c(c1)OCCO2)C(=O)/C=C/c1ccc([N+](=O)[O-])cc1,0,0,0,0,0,0,-,-
COc1ccc(C(=O)NCC(=O)OCC(=O)c2ccc(Cl)cc2)cc1OC,0,0,0,0,0,0,-,-
O=C(N/N=C\c1c(O)ccc2ccccc12)c1ccc(O)cc1,0,0,0,0,0,0,-,-
Cc1ccc(Cl)cc1NC(=O)CCS(=O)(=O)c1cccc2nonc12,0,-,0,0,0,0,-,-
Cc1nn(Cc2ccc(F)cc2)c(C)c1NC(=O)c1cc2ncc(Br)cn2n1,40.7,0,0,0,0,0,0,-
CCOc1ccccc1OCCC(=O)OCC(=O)Nc1c(C)cc(C)cc1C,62.0,0,0,0,0,0,0,-
O=C(Nc1nnc(-c2ccc3c(c2)CCCC3)o1)c1c(F)cccc1F,0,0,0,0,0,0,-,-
Cc1cc(=O)oc(C)c1C(=O)NC1CCCCCCC1,0,0,0,0,0,0,-,-
Cc1nc(SCCOc2ccc(F)cc2)c2ccccc2n1,51,-,0,0,0,0,76,0
CN1CCN(c2ccc([N+](=O)[O-])cc2C(=O)c2ccc(Br)cc2)CC1,0,-,0,0,0,0,-,-
COc1ccc(/C=C(\NC(=O)c2ccccc2)C(=O)OC[C@@H]2CCC[N+]3(C)CCCCC23)cc1OC (stereo partly drawn),66.9,0,0,0,0,0,67.2,0
COc1cccc2nc3c(C(=O)NCCN(C)C)cccc3cc12,-,0,-,0,0,0,-,-
Cc1c2cccn2cc[n+]1C,41.8,0,0,0,0,0,77.5,0
Cc1ccc(/C=N/Nc2cn[nH]c(=O)n2)o1,0,0,0,0,0,0,-,-
O=C(Nc1ccc(S(=O)(=O)N2CCCC2)cc1)C1CC(=O)N(c2ccccc2)C1 (stereo not drawn),71.5,0,0,0,0,0,0,-
COc1cc(-c2nc(C(=O)NCC3CCCO3)cc3c2[nH]c2ccccc23)cc(OC)c1OC (stereo not drawn),0,-,0,0,0,0,-,-
SMILES,APOBEC3A inh,H9c2 TAG inh,APOBEC3G inh,NadD inh,Cardio protect,PfGluPho inh,APOBEC3A confirm,UDG A3A counter
Cc1cccc(NS(=O)(=O)c2ccc(C)c(C(=O)NCCCN3CCOCC3)c2)c1,0,0,0,0,0,0,-,-
Cn1cnc(NCc2ccccc2)c1[N+](=O)[O-],44.1,0,0,0,0,0,0,0
Cc1sc2nc(CSCC(=O)Nc3ccc(C(F)(F)F)cc3)[nH]c(=O)c2c1C,0,0,0,0,0,0,-,-
O=C(NCc1ccc2c(c1)OCO2)c1cc2ncc(Br)cn2n1,92.7,0,0,0,0,0,82.7,0
CSC1=NSC2=NC(=O)/C(=C/c3coc4ccc(O)cc4c3=O)C(=N)N12,45,-,0,0,0,0,36,0
CCCCCCSc1cc(-c2nc3ccc(C)cn3c2NCc2ccccc2)ccc1OC,0,0,0,0,0,0,-,-
Cc1ccc(S(=O)(=O)Nc2nc(C)c(C(=O)Nc3ccccc3)s2)cc1,0,0,0,0,0,0,-,-
CCc1cccc(NC(=O)Cn2c3[n+](c4ccc(C(F)(F)F)cc42)CCCCC3)c1,61.6,-,0,0,0,0,78.5,0
Cc1cc(C)n2nc(SCC#N)nc2n1,97,0,0,0,0,0,0,-
CCOc1ccccc1C(=O)N[C@H](C(=O)Nc1cc(S(=O)(=O)N(C)C)ccc1OC)C(C)C,0,0,0,0,0,0,-,-
CCN1C(=NCCOC)N[C@@H](c2cccs2)C(C(=O)OC)=C1C,57.7,0,0,0,0,0,66.9,0
CC(C)Nc1nc(NC(C)C)nc(N(C)n2cnnc2)n1,41,0,0,0,0,0,0,-
COc1cc(Nc2cccc[n+]2C)cc(OC)c1OC,69,-,0,0,0,0,62,0
O=C(COc1ccc(Cl)cc1)OCc1ccc(Cl)cc1,-,0,-,0,0,0,-,-
Cc1ccc(C(=O)/C=C\C(=O)c2ccc(C)cc2)cc1,-,-,-,0,0,0,-,-
O=c1oc(-c2ccccc2)nc2sc3c(c12)CCC3,56.2,0,0,0,0,0,35.0,0
Cc1cc2c(cc1C)[n+](C)cn2CC(O)COCc1ccccc1 (stereo not drawn),40.8,-,0,0,0,0,0,-
COc1ccc(C(=O)N2CCc3cc(OC)c(OC)cc3C2c2ccc(OC)c(OC)c2)cc1OC (stereo not drawn),58.6,-,0,0,0,0,0,0
Cc1ccccc1NC(=O)CN1C(=O)S/C(=C/c2cccnc2)C1=O,0,-,0,0,0,0,-,-
Cc1cccc(S(=O)(=O)c2c(N)n(/N=C/c3ccccc3)c3nc4ccccc4nc23)c1,0,-,0,0,0,0,-,-
COc1cc(NS(=O)(=O)c2ccc(NC(=S)NC(=O)/C=C/c3ccc(OC)c(OC)c3)cc2)ncn1,0,0,0,0,0,0,-,-
CCCCNS(=O)(=O)NC(=O)C1=C(N2CCCC2)COC1=O,0,0,0,0,0,0,-,-
Cc1cccc(C(=O)OCC(=O)NCCNC(=O)COC(=O)c2cccc(C)c2C)c1C,40.4,0,0,0,0,0,0,-
O=C(CN1CCN(Cc2ccccc2)CC1)Nc1ccc(Cl)cc1,0,-,0,0,0,0,-,-
CCOC(=O)C1CCN(S(=O)(=O)c2ccc3c(c2)CC(=O)N3C)CC1,51.6,-,0,0,0,0,54.9,0
C=CCn1c(SCc2nc3sc(C(=O)O)c(C)c3c(=O)[nH]2)nnc1-c1ccc(C(C)(C)C)cc1,40.1,0,0,0,0,0,0,0
